Measurements: PubChem BioAssay AID1159580 (chemical genetic matrix, 2015)
Among all 5,500 compounds or so, about 2,000 (36%) were called active. Another 18% or so got no clear call; they are omitted. Rule as the data show it: active = normalized growth mostly below about 0.91 (no sharp cut-off); inconclusive = no clear call, values can overlap the other calls; inactive = mostly above about 0.92. The list shows a part of the results.

Experiment: chemical genetic growth profiling, strain panel (AID 1159580);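 also: tested at 20 µM; growth read once vehicle control cultures reached saturation at 30 °C; 1 = growth at the plate median or of vehicle wells; lower values mean less growth of the strain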
Conditions: S. cerevisiae deletion strains, growth OD

Measured: normalized growth

O=C(O)C1CCCN(CCC=C(c2ccccc2)c2ccccc2)C1 (stereo not drawn)
inactive: locus YAL013W, strain DEP1, active compounds read low 1.04 | locus YAL040C, strain CLN3, active compounds read low 1.06 | locus YCL061C, strain MRC1 (second series), active compounds read low 1.01 | locus YDR150W, strain NUM1, active compounds read low 1.01 | locus YDR363W, strain ESC2, active compounds read low 1.02 | locus YER002W, strain NOP16, active compounds read low 1 | locus YGR078C, strain PAC10, active compounds read low 1.02 | locus YGR229C, strain SMI1, active compounds read low 1.04 | locus YMR263W, strain SAP30, active compounds read low 1.01 | locus YMR307W, strain GAS1, active compounds read low 1.01 | locus YNL153C, strain GIM3, active compounds read low 1.08 | locus YNL175C, strain NOP13, active compounds read low 0.999 | locus YNL197C, strain WHI3, active compounds read low 1 | locus YNL224C, strain SQS1, active compounds read low 0.997 | locus YNL322C, strain KRE1, active compounds read low 1.05 | locus YOR083W, strain WHI5 (second series), active compounds read low 1.04 | locus YPL055C, strain LGE1, active compounds read low 1.03 | locus YPL241C, strain CIN2, active compounds read low 1.01
